Measurements reported in PubChem BioAssay AID485314 (National Center for Advancing Translational Sciences (NCATS), 2010).
In all, about 340,000 compounds went through this assay and about 4,500 (1.3%) were called active. Another 5% or so got no clear call; they are omitted. Calls follow the shape of the dose curve; as a rule, active = well fitted inhibition curve with a large enough effect; inconclusive = small, poorly fitted or top-dose-only effect, or another doubt; inactive = no such curve, though single readings can be large or run the other way. Only a selection was taken, and actives are over-represented in it overall.

These compounds were tested against DNA polymerase beta (Homo sapiens) (UniProt P06746) (assay: qHTS Assay for Inhibitors of DNA Polymerase Beta). Settings: Pol beta primer extension/strand displacement, fluorescence kinetic; series mostly up to 114 µM; activity change, negative = inhibition: at the top concentration.
Outline: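 Reaction started by 50 nM substrate onto compound-treated Pol beta (10 nM, 15 min preincubation, room temperature); plates read at 0 min and 10 min. Normalized concentration-effect data fitted by four-parameter Hill equation.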
% is scaled to controls: 0 for no effect and ±100 for the full control effect; potency is read from the fitted curve at half-maximal effect.

| Structure (SMILES) | activity change, negative = inhibition | Potency |
| --- | --- | --- |
| O=C(N/N=C/C=C/c1ccco1)c1cccs1 |  | 25.1 µM (active) |
| O=C(Nc1nnc(Cc2ccccc2)s1)c1cnccn1 | 5.98% (inactive) |  |
| COC(=O)c1ccc(C2C(C(=O)Nc3ccccc3)=C(C)Nc3nc4ccccc4n32)cc1 (stereo unspecified) | -9.73% (inactive) |  |
| O=C(CC(c1cccs1)N1Cc2ccccc2C1=O)Nc1ccc(F)c(F)c1 (stereo unspecified) | -15.9% (inactive) |  |
| CCn1c(SCC(=O)NCc2ccco2)nnc1-c1ccc(N)cc1 | 3.21% (inactive) |  |
| Cc1ccc(/C=C2\SC(=S)N(CCC(=O)Nc3ccc(O)cc3)C2=O)cc1 | 2.43% (inactive) |  |
| O=C(COC(=O)c1cnc(Cl)c(Cl)c1)NCc1ccco1 |  | 25.1 µM (active) |
| Cc1ccc(NC(=O)CSc2nc(CSc3ccc(C)cc3)cc(=O)[nH]2)cc1 | 0.354% (inactive) |  |
| CCOc1ccc(NC(=O)CSc2c3c(nc4ccccc24)CCCC3)cc1 | -1.51% (inactive) |  |
| Cc1nnc(SCC(=O)NC2CCCC2)s1 | 2.1% (inactive) |  |
| O=C(CSc1nnc2scc(-c3ccc(F)cc3)n12)NCc1ccco1 | 11.6% (inactive) |  |
| COc1cc(C(=O)NCCS(=O)(=O)N2CCN(c3ccccc3)CC2)cc(OC)c1OC | -21% (inactive) |  |
| O=C(CCCCCN1C(=O)c2cccc3cccc(c23)C1=O)NCc1ccco1 | 4.7% (inactive) |  |
| CCc1cccc(OC2OC(CO)C(O)C(O)C2NC(C)=O)c1 (stereo unspecified) | -1.07% (inactive) |  |
| COc1cc2nc(NCC(C)c3ccccc3)n3nc(-c4ccccc4)nc3c2cc1OC (stereo unspecified) | 33.3% (inactive) |  |
| COc1ccc(S(=O)(=O)/N=C2\C=C(NS(=O)(=O)c3ccccc3)C(=O)c3ccccc32)cc1 |  | 79.4 µM (active) |
| COc1ccc2[nH]c(C(=O)N/N=C/c3cc(OC)c(OC)c(OC)c3)cc2c1 |  | 8.91 µM (active) |
| O=C(NCCSc1ccccc1)c1ccco1 | 6.21% (inactive) |  |
| Cc1ccccc1CNC(=O)c1cccc(NC(=O)c2nsc3ccccc23)c1 | 5.88% (inactive) |  |
| Cc1ccc(C)c2sc(NC(=O)c3ccc(S(=O)(=O)N4CCCC4)cc3)nc12 | -5.4% (inactive) |  |
| COc1ccc(C)cc1NC(=O)CCc1c(C)nn(-c2ccc(N3CCOCC3)nn2)c1C | 0.568% (inactive) |  |
| COCCCNc1nc2c(-c3cccc(C(F)(F)F)c3)nnn2c2ccccc12 | -25.9% (inactive) |  |

| Structure (SMILES) | activity change, negative = inhibition | Potency |
| --- | --- | --- |
| Cc1cc(C)cc(NC(=O)c2cnc3sc(N4CCCC4)nn3c2=O)c1 | -0.911% (inactive) |  |
| CCN(CC)c1ccc(NS(=O)(=O)c2cc(-c3cc(C)no3)ccc2C)c(C)c1 | 7.48% (inactive) |  |
| COc1ccc(S(=O)(=O)c2cn(C)c3cc(N4CCCCC4)c(F)cc3c2=O)cc1 | -1.37% (inactive) |  |
| CCOCCCNC(=O)c1cn(CC)c2ccc(S(=O)(=O)N3CCc4ccccc4C3)cc2c1=O | 12% (inactive) |  |
| O=C1c2ccccc2NC(c2ccc(-c3cccc(Cl)c3)o2)N1O (stereo unspecified) | 1.84% (inactive) |  |
| CCN(CCCNC(=O)CSc1cc(=O)n(C)c2cc(Cl)ccc12)c1cccc(C)c1 | -18.6% (inactive) |  |
| CCOc1cccc(-c2nn3c(-c4ccccn4)nnc3s2)c1 | 29.3% (inactive) |  |
| Cc1c(C(=O)N2CCCC2)oc2c1-c1nn(CC(=O)NCc3ccc(OC(C)C)cc3)cc1CC2 | 2.91% (inactive) |  |
| COc1ccc(CNC(=O)C(Cc2ccccc2)n2cccc2)cc1 (stereo unspecified) | -10.3% (inactive) |  |
| CC(C)(C)OC(=O)NNc1c2ccccc2nc2ccccc12 | 23.7% (inactive) |  |
| COc1cccc(C(=O)NC2=NC(c3ccc(N(C)C)cc3)CC(=O)N2)c1 (stereo unspecified) | 0.969% (inactive) |  |
| COc1ccc(C2(Nc3cccc(F)c3)C(=O)c3ccccc3C2=O)cc1 | 9.84% (inactive) |  |
| COc1ccccc1OCCOc1ccc(/C=C2\C(=N)N3N=C(C)SC3=NC2=O)cc1 | -15.8% (inactive) |  |
| Cc1c(Cl)cccc1NC(=O)c1noc2c1CCCC2 | 2.6% (inactive) |  |
| COC(=O)CCCC1=CC2=CC(=O)C(C)(OC(=O)c3cccs3)C(=O)C2=CN1CC(C)C (stereo unspecified) | 23.9% (inactive) |  |
| COc1ccc(N(Cc2cc3cc(OC)ccc3[nH]c2=O)S(C)(=O)=O)cc1 |  | 4.47 µM (active) |
| COc1ccccc1C(=O)N/C(=C/c1ccco1)C(=O)Nc1ccc(C(=O)O)cc1 |  | 50.1 µM (active) |
| COc1ccc(OC)c(NC(=O)CSc2nc3ccccc3nc2N2CCCCC2)c1 | -7.89% (inactive) |  |
| Cc1ccc(C(=O)Oc2coc(CSc3nnc(NC(=O)c4cccs4)s3)cc2=O)cc1C |  | 20 µM (active) |
| COc1cc(-c2noc(-c3ccc(N4CCCC4)c([N+](=O)[O-])c3)n2)cc(OC)c1OC | -15.3% (inactive) |  |
| COc1ccc(Cc2nnc(NC(=O)Cc3cccs3)s2)cc1 |  | 2 µM (active) |
| Brc1ccc2c(c1)NC(c1cccnc1)=NC(c1ccccc1)=N2 | 19.1% (inactive) |  |

| Structure (SMILES) | activity change, negative = inhibition | Potency |
| --- | --- | --- |
| O=C(c1cc2cc(Br)cc(Br)c2oc1=O)N1CCOCC1 | 7.01% (inactive) |  |
| Cc1ccc(N2CC(C(=O)Nc3ccc(S(=O)(=O)N4CCCC4)cc3)CC2=O)cc1C (stereo unspecified) | 1.24% (inactive) |  |
| O=C(CCN1C(=O)/C(=C/c2cccs2)SC1=S)NNC(=O)c1cccc(O)c1 | -8.72% (inactive) |  |
| CCSc1nnc(NC(=O)c2cc(=O)c3cc(C)c(C)cc3o2)s1 | -16.3% (inactive) |  |
| CCn1cc(C(=O)NCc2ccc(C)cc2)c(=O)c2cc(S(=O)(=O)N3CCc4ccccc4C3)ccc21 | 27.3% (inactive) |  |
| O=C1/C(=C\c2ccccc2Cl)SC(=S)N1CCC(=O)N1CCCc2ccccc21 | 5.83% (inactive) |  |
| Cc1cc(F)ccc1NS(=O)(=O)c1ccc(-n2cccn2)cc1 | 1.11% (inactive) |  |
| CC(C)Nc1nnc(SCC(=O)c2c[nH]c3ccccc23)s1 | 1.26% (inactive) |  |
| O=C(Cn1cc(SCc2ccccc2)c2ccccc21)N1CCCCC1 | 2.46% (inactive) |  |
| CC(=O)NC1C(Oc2ccc(C=O)cc2)OC(COC(C)=O)C(OC(C)=O)C1OC(C)=O (stereo unspecified) |  | 39.8 µM (active) |
| CC(C)Oc1ccc(/C=C(\NC(=O)/C=C/c2ccco2)C(=O)NCCc2nc3ccccc3[nH]2)cc1 | -0.381% (inactive) |  |
| Cc1ccsc1/C=N/Nc1ccc(Cl)nn1 | 6.83% (inactive) |  |
| COc1ccc(C2=NC(c3ccncc3)=Nc3ccc(Br)cc3N2)cc1 | -0.33% (inactive) |  |
| Cc1ccc(Cn2c(C)nc3c(c2=O)c2nc4ccccc4nc2n3Cc2ccco2)cc1 |  | 10 µM (active) |
| CCOC(=O)c1sc2nc(CSCC(=O)OCc3ccc(C(=O)OC)o3)[nH]c(=O)c2c1C | -0.296% (inactive) |  |
| COc1ccc(OCC(=O)NNC(=O)c2ccc(-c3ccccc3)cc2)cc1 |  | 44.7 µM (active) |
| O=C(O)c1ccc(Cn2c(SCc3ccc(F)cc3)nc3ccncc32)cc1 | 6.07% (inactive) |  |
| CSc1cccc(NC(=O)CN2C(=O)CCc3cc(S(=O)(=O)N4CCCCC4)ccc32)c1 |  | inactive |
| COc1ccc(NC(=O)c2ccco2)cc1NC(=O)COc1ccc(C)c(C)c1 |  | 11.2 µM (active) |
| Cc1ccc(Cn2c(CNC(=O)Cc3cccc(C)c3)nc3cccnc32)cc1 | 12.8% (inactive) |  |
| COc1ccc(Cl)cc1NC(=O)c1cccc(N2C(=O)C3CC=CCC3C2=O)c1 (stereo unspecified) | 28.5% (inactive) |  |
| CC(=O)N1CCc2cc(Br)cc(S(=O)(=O)CCC(=O)NCCc3ccc(Cl)cc3)c21 | 40.7% (inactive) |  |
